According to PubChem BioAssay (Tox21):
Results filed as inconclusive are left out. The source made the active and inactive calls. Unless noted, calls follow the shape of the full dose curve. Residues, ends and D or L forms follow the SMILES beside them.
% is scaled to controls: 0 for no effect and ±100 for the full control effect.

Each compound was assayed against Estrogen receptor (Homo sapiens) (UniProt P03372) (assay: qHTS assay to identify small molecule agonists of the estrogen receptor alpha (ER-alpha) signaling pathway (AID 743075;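 also: HEK293 GripTite cells with ER-alpha and UAS-driven beta-lactamase reporter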)). Conditions: HEK293 ER-alpha-UAS-bla, beta-lactamase FRET ratio, 18 h; series mostly up to 70.1 µM; activation: at the top concentration.
Estrogen receptor (Homo sapiens), sequence (P03372 whole entry, looked up): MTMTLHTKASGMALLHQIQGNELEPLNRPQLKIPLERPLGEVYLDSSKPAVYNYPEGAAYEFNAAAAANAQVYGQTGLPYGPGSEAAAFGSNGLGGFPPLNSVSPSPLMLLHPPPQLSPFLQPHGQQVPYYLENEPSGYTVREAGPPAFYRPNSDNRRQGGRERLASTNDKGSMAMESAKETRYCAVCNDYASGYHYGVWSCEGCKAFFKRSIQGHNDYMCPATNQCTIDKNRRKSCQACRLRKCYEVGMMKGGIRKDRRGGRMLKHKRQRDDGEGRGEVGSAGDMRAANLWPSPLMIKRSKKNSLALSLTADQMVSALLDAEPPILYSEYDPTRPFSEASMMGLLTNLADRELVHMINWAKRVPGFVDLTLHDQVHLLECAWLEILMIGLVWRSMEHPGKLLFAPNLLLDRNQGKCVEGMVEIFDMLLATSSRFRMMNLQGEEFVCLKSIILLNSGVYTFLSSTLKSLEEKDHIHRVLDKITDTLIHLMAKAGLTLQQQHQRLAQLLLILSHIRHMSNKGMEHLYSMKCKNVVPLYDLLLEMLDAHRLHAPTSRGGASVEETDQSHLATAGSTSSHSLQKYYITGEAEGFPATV
In the case of `Nc1cc(Cl)c(NC2=NCCN2)c(Cl)c1`, the “activation” value is reported as -3.06% (inactive). `CCOc1ccc(NC(=S)Nc2ccc(OCC)cc2)cc1` was tested, and the “activation” value was 1.14% (inactive). With `CCc1ncnc2cc(OC)c(OC)cc12` the “activation” value was 1.96% (inactive). `Cc1cc(=O)c(C(=O)N[C@@H](C(=O)N[C@@H]2C(=O)N3C(C(=O)O)=C(CSc4nnnn4C)CS[C@H]23)c2ccc(O)cc2)c[nH]1` was tested, and the “activation” value was 9.23% (inactive). In the case of `CC12CCC(C[N+](C)(CCC[N+](C)(C)C)C1)C2(C)C` (configuration not stated), the “activation” value is reported as 2.19% (inactive). `CN1C(=O)C[C@@H](C(=O)N[C@@H](Cc2cnc[nH]2)C(=O)N2CCC[C@H]2C(N)=O)NC1=O` was tested, and the “activation” value was -0.638% (inactive). For `COC(=O)[C@H]1[C@H]2C[C@H]3c4[nH]c5ccccc5c4CCN3C[C@H]2CC[C@@H]1O`, the “activation” value was -1.13% (inactive). With `CC[C@@H](C)[C@H](N)C(=O)O` the “activation” value was 1.13% (inactive). In the case of `C/C(=C(/CCO)SSCC1CCCO1)N(C=O)Cc1cnc(C)nc1N` (configuration not stated), the Potency is reported as “inactive”. `C=C(Nc1ccc(OCC)cc1)Nc1ccc(OCC)cc1` was tested, and the Potency was “inactive”. For `O=C(O)/C=C/C(=O)Nc1ccc(S(=O)(=O)Nc2nccs2)cc1`, the “activation” value was 3.62% (inactive). For `CC(C)=CCC/C(C)=C/CC/C(C)=C/CC/C(C)=C/CC1=C(C)C(=O)c2ccccc2C1=O`, the Potency was “inactive”. For `CO/N=C(\C(=O)N[C@@H]1C(=O)N2C(C(=O)O)=C(CSc3nc(C)c(CC(=O)O)s3)CS[C@H]12)c1csc(N)n1`, the “activation” value was 5.26% (inactive). `COc1ccc(/C=C/C(=O)O)cc1` was tested, and the “activation” value was -1.52% (inactive). `CO/N=C(\C(=O)N[C@@H]1C(=O)N2C(C(=O)[O-])=C(C[n+]3cccc4c3CCC4)CS[C@H]12)c1csc(N)n1` was tested, and the “activation” value was -2% (inactive). In the case of `NCC1CCC(C(=O)O)CC1` (configuration not stated), the “activation” value is reported as -0.323% [at 32.9 µM] (inactive). With `CCN(CC)CCOC[C@H]1O[C@@H](O)[C@H](OCCN(CC)CC)[C@@H](O)[C@@H]1O` the “activation” value was 0.0304% (inactive). In the case of `CCC(=O)OC(OP(=O)(CCCCc1ccccc1)CC(=O)N1C[C@H](C2CCCCC2)C[C@H]1C(=O)O)C(C)C` (some centres not stated), the “activation” value is reported as -0.696% (inactive). For `CC(C)=CCC/C(C)=C/CC/C(C)=C/CC/C=C(\C)CC/C=C(\C)CCC=C(C)C`, the Potency was “inactive”. `CCCCCCCCCC(=O)NO` was tested, and the Potency was “inactive”. For `NCCO/C=C/[C@H](N)C(=O)O`, the “activation” value was 2.32% (inactive). For `N=C(N)n1cccn1`, the “activation” value was 9.5% (inactive). For `Nc1c(CC(=O)O)cccc1C(=O)c1ccccc1`, the Potency was “inactive”. With `Cc1ccc(C(C)(C)c2ccc(C)cc2)cc1` the “activation” value was 2.13% (inactive). `CO[C@H]1C[C@H](O[C@H]2[C@H](C)[C@@H](O[C@@H]3O[C@H](C)C[C@H](N(C)C)[C@H]3O)[C@@H](C)C[C@]3(CO3)C(=O)[C@H](C)[C@@H](O)[C@@H](C)[C@@H](C)OC(=O)[C@@H]2C)O[C@@H](C)[C@@H]1O` was tested, and the “activation” value was -0.689% [at 32.9 µM] (inactive). With `CC[C@H]1OC(=O)C[C@@H](O)[C@H](C)[C@@H](O[C@@H]2O[C@H](C)[C@@H](O[C@H]3C[C@@](C)(O)[C@@H](O)[C@H](C)O3)[C@H](N(C)C)[C@H]2O)[C@@H](CC=O)C[C@@H](C)C(=O)/C=C/C(C)=C/[C@@H]1CO[C@@H]1O[C@H](C)[C@@H](O)[C@@H](OC)[C@H]1OC` the Potency was “inactive”. In the case of `O=C1c2c(O)cccc2[C@H]([C@@H]2O[C@H](CO)[C@@H](O)[C@H](O)[C@H]2O)c2cc(CO)cc(O)c21`, the Potency is reported as “inactive”.

The compounds below were run against Estrogen receptor (Homo sapiens) (UniProt P03372) (assay: qHTS assay to identify small molecule agonists of the estrogen receptor alpha (ER-alpha) signaling pathway using the BG1 cell line (AID 743079; active = well fitted activation curve with a large enough effect in the repeat runs; also: nearly all actives have a fitted effect of over 20% in size)). Conditions: BG1Luc4E2 cells, ERE-luciferase agonist, 22 h; series mostly up to 70.3 µM; activation: at the top concentration.
`C/C(=C\C(=O)OCCCCCCCCC(=O)O)C[C@@H]1OC[C@H](C[C@@H]2O[C@H]2[C@@H](C)[C@H](C)O)[C@@H](O)[C@H]1O` was tested, and the “activation” value was 8.23% (inactive). In the case of `CC(C)[C@H](NC(=O)[C@H](CC(=O)O)NC(=O)[C@H](CCCCN)NC(=O)[C@@H](N)CCCN=C(N)N)C(=O)N[C@@H](Cc1ccc(O)cc1)C(=O)O` (H-RKDVY-OH), the “activation” value is reported as 6.65% (inactive). `NC(=O)[C@@H]1CCCN1C(=O)[C@H](Cc1cnc[nH]1)NC(=O)[C@@H]1CCC(=O)N1` was tested, and the “activation” value was 13.2% (inactive). For `CC[C@H]1OC(=O)[C@H](C)C(=O)[C@H](C)[C@@H](O[C@@H]2O[C@H](C)C[C@H](N(C)C)[C@H]2O)[C@](C)(OC)C[C@@H](C)C(=O)[C@H](C)[C@H]2N(CCCCn3cnc(-c4cccnc4)c3)C(=O)O[C@]12C`, the “activation” value was 4.77% (inactive). For `C[N+](C)(C)CCOP(=O)(O)OP(=O)([O-])OC[C@H]1O[C@@H](n2ccc(N)nc2=O)[C@H](O)[C@@H]1O`, the Potency was “inactive”.
